Assay outcomes (PubChem)
An excerpt weighted towards active compounds, which were near 2.4% of everything screened.
POLI inh = blocks human DNA polymerase iota activity. Pol iota fluorescent replication assay, 10 min. Potency, µM (titrated, usually from 115 µM), for inactives: at the top dose activity, negative = inhibition, hits mostly inhibitors. 1% of 390,000 active. AID 588590; note: potency is the fitted concentration of half-maximal effect
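Fluorescent replication assay read twice, at 0 min and 10 min after adding 50 nM (final) substrate. Enzyme (10 nM) and compounds were first incubated 15 min at room temperature; enzyme-free buffer wells were negative controls.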
Pol eta inh-1 = DNA polymerase eta (human) inhibition; recombinant Pol eta, fluorescent DNA replication assay; Potency, µM (doses to about 114 µM), for inactives: at the highest dose activity change, negative = inhibition, most hits filed as inhibitors; 1.2% of 390,000 active; AID 588591; note: potency is the fitted concentration of half-maximal effect; % is set by controls: 0 for no effect and ±100 for the full control effect
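Fluorescent replication assay: 50 nM final substrate added after a 15 min room-temperature compound preincubation with 10 nM enzyme. Signal taken at 0 min and again at 10 min.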
FEN1 inhibitor = human FEN1 inhibition; P39748; Recombinant FEN1 flap cleavage, fluorescence, 15 min; Potency, µM (highest dose often 114 µM), inactives show at the top dose activity change, negative = inhibition, hits mostly inhibitors; 0.35% of 390,000 active; AID 588795; note: potency is the fitted concentration of half-maximal effect; % is set by controls: 0 for no effect and ±100 for the full control effect; nearly all actives have a fitted effect of over 65% in size
Target sequence (P39748 whole entry, looked up): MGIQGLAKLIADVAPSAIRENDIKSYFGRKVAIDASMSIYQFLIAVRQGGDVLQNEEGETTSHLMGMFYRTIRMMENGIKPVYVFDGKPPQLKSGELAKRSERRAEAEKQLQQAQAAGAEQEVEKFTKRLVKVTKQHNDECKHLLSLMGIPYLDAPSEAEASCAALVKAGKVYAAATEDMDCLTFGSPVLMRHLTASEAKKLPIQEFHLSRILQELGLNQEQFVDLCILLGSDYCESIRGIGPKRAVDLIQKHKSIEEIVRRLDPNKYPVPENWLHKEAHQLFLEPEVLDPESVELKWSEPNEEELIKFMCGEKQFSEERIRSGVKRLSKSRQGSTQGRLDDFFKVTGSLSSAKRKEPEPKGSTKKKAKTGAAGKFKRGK
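Reaction started by adding substrate (50 nM final) to 10 nM enzyme after 15 min room-temperature compound preincubation. Reads at 0 and 15 min, with data normalized and fitted to a four-parameter Hill equation.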
WRN inhibitor = WRN helicase (human) inhibition. Q14191. WRN helicase unwinding, fluorescent forked duplex, kinetic. AID 651768. Potency, µM (titrated, usually from 114 µM), for inactives: top-dose activity change, negative = inhibition, hits mostly inhibitors. 0.46% of 360,000 active; note: potency is the fitted concentration of half-maximal effect; % is set by controls: 0 for no effect and ±100 for the full control effect; nearly all actives have a fitted effect of over 55% in size
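Enzyme (20 nM final) and test compound sit together 15 min at room temperature before substrate addition. Substrate is a single-forked duplex oligonucleotide (100 nM) labelled with fluorophore and quencher, with 2 mM ATP; helicase unwinding raises red fluorescence, read kinetically.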
POLB inh = inhibitors of human DNA polymerase beta | Pol beta primer extension/strand displacement, fluorescence kinetic | Potency, µM (top dose mostly 114 µM), for the others: at the highest dose activity change, negative = inhibition, actives largely listed as inhibitors | P06746 | 1.3% of 340,000 active; note: potency is the fitted concentration of half-maximal effect; % is set by controls: 0 for no effect and ±100 for the full control effect
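Curves were derived by four-parameter Hill fits of normalized qHTS data. The kinetic fluorescent primer-extension read was taken at 0 and 10 min after 50 nM substrate, following a 15 min room-temperature preincubation of 10 nM enzyme with compounds.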
Pol kappa inh-1 = inhibitors of human DNA polymerase kappa. purified Pol kappa, fluorescent DNA synthesis assay, 10 min. Potency, µM (doses to about 107 µM), without a hit: at the top dose activity, negative = inhibition, actives largely listed as inhibitors. 0.53% of 400,000 active; note: potency is the fitted concentration of half-maximal effect; % is set by controls: 0 for no effect and ±100 for the full control effect
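First, compounds were pin-transferred onto 10 nM Pol kappa. After 15 min at room temperature, substrate was added to 50 nM final. Fluorescence was then measured kinetically at 0 and 10 min.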
GALK confirm = galactokinase (human) inhibition, confirmation | shares compounds with Pol eta inh-1 | purified GALK, Kinase-Glo ATP depletion luminescence | Potency, µM (titrated, usually from 115 µM), for the others: at the highest dose activity, negative = inhibition, most hits filed as inhibitors | 70% of 150 active | AID 2015
Target sequence (P51570 whole entry, looked up): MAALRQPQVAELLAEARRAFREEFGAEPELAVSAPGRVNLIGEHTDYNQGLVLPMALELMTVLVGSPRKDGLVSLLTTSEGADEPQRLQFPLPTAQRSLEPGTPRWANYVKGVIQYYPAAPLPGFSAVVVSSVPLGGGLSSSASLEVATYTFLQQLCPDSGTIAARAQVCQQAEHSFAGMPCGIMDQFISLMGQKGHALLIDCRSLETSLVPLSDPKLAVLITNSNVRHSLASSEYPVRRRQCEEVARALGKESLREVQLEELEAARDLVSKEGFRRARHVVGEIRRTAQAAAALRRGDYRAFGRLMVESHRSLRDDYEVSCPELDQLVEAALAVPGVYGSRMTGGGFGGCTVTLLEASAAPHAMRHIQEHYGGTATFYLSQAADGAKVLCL
GALK redox cs = redox cycling activity in phenol red-HRP assay; Phenol red-HRP H2O2 redox cycling, absorbance 600 nm; Potency, µM (titrated, usually from 115 µM), for the others: top-dose activity change, negative = H2O2 signal, most hits filed as inhibitors; shares compounds with Pol eta inh-1; 40% of 150 active; AID 2035
HEK293 tox = counter-screen for GALK inhibitors: HEK293 cell cytotoxicity | HEK-293 viability, ATP luminescence (CellTiter-Glo), 24/48 h | 10% of 170 active | shares compounds with Pol eta inh-1 | Potency, µM (highest dose often 46.1 µM), without a hit: top-dose activity change, negative = cytotoxicity, most hits filed as inhibitors; note: potency is the fitted concentration of half-maximal effect; % is set by controls: 0 for no effect and ±100 for the full control effect
Pol kappa inh-2 = confirmation of human DNA polymerase kappa inhibitors | shares compounds with Pol eta inh-1 | purified Pol-kappa, fluorescent strand-displacement substrate | Potency, µM, usual class: inhibitors | 76% of 920 active | AID 720501; note: potency is the fitted concentration of half-maximal effect
Pol eta inh-2 = confirmation of human DNA polymerase eta inhibitors. shares compounds with Pol eta inh-1. Pol eta primer extension, TAMRA/BHQ fluorescence, 10 min. Potency, µM, most hits filed as inhibitors. 64% of 2,600 active; note: potency is the fitted concentration of half-maximal effect
Numbers without * were called inactive; u = inconclusive; x = no result shown; ! = not active in a repeat; [ ] = remark or other dose. Calls come from the whole dose curve; as a rule, active = well fitted curve in the direction sought with a large enough effect; inconclusive = small, poorly fitted or top-dose-only effect, or another doubt; inactive = no such curve, though single readings can be large; an effect the other way counts as inactive or inconclusive.

SMILES	POLI inh	Pol eta inh-1	FEN1 inhibitor	WRN inhibitor	POLB inh	Pol kappa inh-1	Pol eta inh-2	others
Cc1cc(/C=C2/C(=O)NN(c3ccccc3)C2=O)c(C)n1-c1ccc(O)cc1	-8.9%	-7.8%	-4.0%	-19.0%	8.5%	-11.9%	x
Cc1cc(=O)n(CC(=O)N2CCCc3ccccc32)c2c1c(C)nn2-c1cccc(F)c1	8.1%	-13.5%	-1.3%	x	3.3%	1.5%	x
O=C(OCC(=O)N1CCCC1=O)c1nc(Cl)c(Cl)c(Cl)c1Cl	u	56.2µM*	-7.9%	-6.1%[11.6 µM]	u	u	u
CN1C(=O)c2ccccc2NC(=O)[C@]12O[C@@H]2c1cccc(O)c1	u	11.2µM*	2.1%	-24.8%	44.7µM*	39.8µM*	37.9*
O=C(O)c1ccc(Nc2ncc([N+](=O)[O-])cc2[N+](=O)[O-])cc1	u	31.6µM*	-2.8%	-2.8%[11.6 µM]	25.3%	-29.2%	67.5*
Oc1ccc(NCc2ccc(OCc3ccccc3Cl)cc2)cc1	17.8µM*	-0.3%	-18.2%	x	-7.2%	u	u
O=c1cc(O)c2sc3nc(C(F)(F)F)c4c(c3c2[nH]1)CCCCC4	41.2%	1.0%	-13.0%	-5.4%	10.6%	0.0%	x
COC(=O)N1CCCc2cc(S(=O)(=O)NCc3ccccc3)ccc21	-14.6%	-11.4%	-8.0%	x	-0.2%	-17.2%	x
CCOC(=O)N1CCc2c(sc3c2c(=O)n(-c2ccccc2)c(=O)n3CC(=O)Nc2ccc(OC)cc2OC)C1	-15.2%	1.6%	5.4%	x	12.9%	10.7%	x
O=C(Cn1sc2ccccc2c1=O)Nc1ccccc1	x	-8.2%	x	9.5%	x	x	x
Cc1cc(O)c(CN2CCN(c3ccc(F)cc3)CC2)c2oc(=O)cc(C)c12	28.8%	-22.2%	-11.9%	x	11.8%	-17.0%	x
CCCC(=O)Nc1ccc2nn(-c3ccc(CC)cc3)nc2c1	31.2%	-15.3%	-5.8%	x	9.6%	-10.7%	x
CCOC(=O)C1(C(C)C)Oc2ccccc2C(c2ccc(OC)cc2)=C1C(=O)OC (stereo not drawn)	x	x	x	x	x	-21.5%[60.1 µM]	x
COc1cc(C[C@@H](C)[C@@H](C)Cc2ccc(O)c(OC)c2)ccc1O	2.4%	-10.6%	-2.0%	-6.4%	x	-10.6%	x
CS(=O)(=O)N1CC(C(=O)O)Oc2ccc(CC(=O)O)cc21 (stereo not drawn)	u	17.8µM*	-1.4%	3.9%	u	-34.4%	30.1*
Cc1ccc(Cn2c(=O)c3cccnc3n(CC(=O)Nc3cc(Cl)ccc3C)c2=O)cc1	23.6%	-19.4%	-0.4%	x	29.3%	5.7%	x
CCn1c(=N)c(S(=O)(=O)c2ccc(Cl)cc2)cc2c(=O)n3ccccc3nc21	x	x	x	x	-1.3%	x	x
O=C(COc1ccc2ccccc2c1)N1c2ccccc2Sc2ccccc21	-16.7%[58.9 µM]	-14.5%	-5.4%	-14.6%	-26.2%	-10.9%	x
COc1cc(CNC(C)c2ccccc2)cc(Br)c1OCc1ccccc1 (stereo not drawn)	18.3%	-9.1%	-18.8%	-2.1%	1.5%	-4.9%	x
Cc1ccc(OCc2ccoc2C(=O)O)cc1C	u	7.08µM*	-13.1%	-33.6%[57.1 µM]	17.8µM*	u	u
Cc1ccc2nc3sc(C(=O)NCc4ccco4)cc3cc2c1	x	x	x	x	x	x	75.7*
O=C(O[C@H]1[C@H](Cc2ccccc2)NS(=O)(=O)[C@H]2CC3C=C[C@]12O3)c1ccc(Br)cc1	-1.6%	x	-14.3%	x	x	-16.1%	x
Cc1ccc(S(=O)(=O)N2[C@@H](c3ccc(C(C)(C)C)cc3)C(C(=O)O)=CC[C@H]2c2cccc(Cl)c2)cc1	u	89.1µM*	-16.6%	70.8µM*	x	u	u	Pol kappa inh-2=67*
CCOC(=O)C1=C(O)/C(=C/c2ccc(-c3ccccc3C(=O)O)o2)SC1=Nc1ccc(OC)cc1	u	10µM*	u	u	u	-40.2%	42.6*
CN(C)c1ncnc2ccc(-c3ccccc3C(F)(F)F)cc12	x	x	x	x	x	0.3%[60.1 µM]	x
SMILES	POLI inh	Pol eta inh-1	FEN1 inhibitor	WRN inhibitor	POLB inh	Pol kappa inh-1	Pol eta inh-2	others
COc1cc(NS(=O)(=O)c2ccc(N/C=C(\C#N)c3nc4cc(Cl)ccc4o3)cc2)nc(OC)n1	10.8%	35.5µM*	-34.1%	u	-27.4%	-3.2%	u
O=C(O)c1ccc(C=C(c2nc3ccccc3s2)c2nc3ccccc3s2)cc1	u	39.8µM*	0.3%	-23.9%	-0.3%	-11.0%	u
CCNc1ncc2nc(C)c(=O)n(Cc3cccs3)c2n1	x	x	x	x	x	0.5%[60.1 µM]	x
COc1cc(NC(=O)C2CCN(S(=O)(=O)c3ccc4c(c3)oc(=O)n4C)CC2)cc(OC)c1	0.9%	-8.6%	-1.7%	x	18.2%	-4.0%	x
COc1ccccc1C(=O)Nc1nc2nc(C)c(Cc3ccccc3)c(=O)n2[nH]1	18.3%	u	8.9%	x	-10.7%	-22.8%	75.7*
C/C(=N\Nc1ccc(Cl)c(C(=O)O)c1)c1ccc(Br)s1	u	20µM*	-21.9%	u	50.1µM*	u	26.9*
Cc1cc(/C=C/c2c(C)cnc3ccccc23)ccc1N(C)C	u	x	-2.0%	x	x	-12.0%	x
CC(Oc1ccc2ccc(=O)oc2c1)C(=O)NC(Cc1c[nH]c2ccc(O)cc12)C(=O)O (stereo not drawn)	u	22.4µM*	-7.0%	-11.6%	u	u	u
CC1(C)CC(=O)C2=C(C1)NC(Nc1nc3ccccc3o1)=NC21CCCCC1	16.7%	-5.5%	5.9%	-2.2%	9.8%	9.0%	x	HEK293 tox=-9.8%
Cc1[nH]c2ccccc2c1C(=O)COC(=O)c1ccccc1SCC(=O)N1CCCC1	-15.8%	x	-9.7%	x	x	2.9%	x
COc1ccc(N2CCN(C(=O)CN3C(=O)COc4ccc(S(=O)(=O)N5CCC(C)CC5)cc43)CC2)cc1	23.0%	-4.7%	-8.2%	x	1.3%	-2.9%	x
